This is a sample that favours compounds with a hit; in the whole collection about 19% have one here.
Pf growth 48h: P. falciparum growth inhibition at 48 hours (one generation); P. falciparum luciferase growth in erythrocytes, 48 h; Potency, µM (highest dose often 28.7 µM), for the others: top-dose activity change, negative = inhibition, most hits filed as inhibitors; 310,000 tested, 5.9% active; AID 504832; note: potency is the fitted concentration of half-maximal effect; % is set by controls: 0 for no effect and ±100 for the full control effect
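Firefly luciferase activity from engineered P. falciparum reports growth; inhibitors lower the luminescent signal. Cultures contained 2% hematocrit erythrocytes at 0.1% final parasitemia.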
Shiga toxin inh: blocks Shiga toxin action in Vero cells; Vero cells, Shiga toxin protein synthesis inhibition reporter; inhibition, % at 38.7 µM; 290,000 tested, 9.2% active; in the data active = inhibition mostly above about 28%, no sharp cut-off; inactive = mostly below about 43%; note: 0% is about no effect
Pf growth 96h: P. falciparum growth inhibition at 96 hours; AID 504834; Potency, µM (highest dose often 28.7 µM), without a hit: at the highest dose activity change, negative = inhibition, most hits filed as inhibitors; P. falciparum luciferase reporter growth, 96 h; 320,000 tested, 6.9% active; note: potency is the fitted concentration of half-maximal effect; % is set by controls: 0 for no effect and ±100 for the full control effect
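P. falciparum expressing integrated firefly luciferase grown in erythrocytes (2% hematocrit, 0.05% parasitemia final) with compounds for 96 hours at 37 C, 5% CO2. Growth inhibition read as loss of luminescence after adding luciferase detection reagent.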
Lassa entry inh: Lassa virus entry inhibition; Lassa virus pseudotype entry inhibition, cell reporter; Potency, µM (doses to about 37.9 µM), inactives show at the highest dose activity change, negative = inhibition, actives largely listed as inhibitors; 300,000 tested, 1.2% active; AID 540256; calls by dose curve; tested in HEK293 cells; note: potency is the fitted concentration of half-maximal effect; % is set by controls: 0 for no effect and ±100 for the full control effect; nearly all actives have a fitted effect of over 50% in size
Marburg entry inh: Marburg virus entry inhibition; Marburg virus pseudotyped entry inhibition, cell reporter; AID 540276; 300,000 tested, 1.8% active; Potency, µM (highest dose often 37.8 µM), without a hit: at the highest dose activity change, negative = inhibition, usual class: inhibitors; calls by dose curve; tested in HEK293 cells; note: potency is the fitted concentration of half-maximal effect; % is set by controls: 0 for no effect and ±100 for the full control effect
CHX counter: counter-screen for Shiga toxin inhibitors: cycloheximide protein synthesis inhibition. cell reporter, cycloheximide protein synthesis inhibition counterscreen. max response, %. 300,000 tested, 12% active. AID 2314; in the data active = max response mostly above about 13%, no sharp cut-off; inactive = mostly below about 14%; note: read at 38.3 µM for the half of the compounds with a filed dose; 0% is about no effect
An asterisk follows results filed as active; i = inactive; ? = inconclusive; . = no result given; ! = not active in a repeat; [ ] = another dose, or the depositor's remark. Unless noted, calls come from the whole dose curve; as a rule, active = well fitted inhibition curve with a large enough effect; inconclusive = small, poorly fitted or top-dose-only effect, or another doubt; inactive = no such curve, though single readings can be large or run the other way.

SMILES | Pf growth 48h | Shiga toxin inh | Pf growth 96h | Lassa entry inh | Marburg entry inh | CHX counter
CN(C)c1ccc(/C=C(\C#N)c2ccccc2)cc1 | 350.0% | 63.1* | 138.4% | . | . | 57.3*
O=C(Nc1ccc2oc(-c3ccccc3)nc2c1)c1ccc2ccccc2c1 | . | . | . | 9.9%[46.1 µM] | . | .
OCCN1CCN(C2CCC(c3ccc(F)cc3)c3ccc(F)cc32)CC1 (stereo not drawn) | . | . | . | ? | 4µM* | .
COc1ccc2[nH]c(=O)c(CN(Cc3cccs3)S(=O)(=O)c3cccc4nsnc34)cc2c1 | 7.38µM* | -3.6 | -6.8% | ? | 16.4µM*! | 1.3
N#C/C(=C\c1ccccc1O)C(=O)Nc1ccccn1 | 45.8% | 81.6* | 19.8% | . | . | 21.2*
CC(C)Cc1nc(N2CCN(C(=O)c3ccccc3)CC2)c(C#N)c2c1CCC2 | ? | -15.9 | ? | 6.51µM* | ? | 14.4
Cc1cc(=O)n2cc(-c3ccccc3)nc2[nH]1 | 18.5% | 0.0 | 16.7% | -12.6% | 6.9% | 22.2*
O=C1c2ccccc2C(=O)N1Cc1nc2ccccc2c(=O)n1-c1ccc(Br)cn1 | 28.5% | 0.7 | 7.38µM* | -5.0% | 6.2% | -4.1
COc1ccc(OCC(=O)NCCC2=CCCCC2)c([N+](=O)[O-])c1 | -19.6% | -5.3 | 6.0% | . | . | 5.5
Cc1cc2ncn(S(=O)(=O)c3ccc(S(=O)(=O)N4CCCCCC4)cc3)c2cc1C | . | . | . | 4.0% | 3.7% | .
CCOCCCNCc1ccc(Cl)cc1 | 18.6% | -5.9 | 37.2% | ? | ? | 4.1
CN(C)c1ccc(CNn2cnnc2SCc2ccc(F)cc2)cc1 | 13.6% | 17.2 | 0.6% | 1.4% | -2.6% | 1.9
COc1cc(NC(=O)CN2C(=O)NC(C)(c3ccc4ccccc4c3)C2=O)c(C)cc1[N+](=O)[O-] (stereo not drawn) | ? | 9.8 | ? | -0.3% | ? | -1.5
O=C(COc1ccc(Cl)cc1)Nc1ncccn1 | 55.0% | 34.9* | . | 2.9% | 25.6% | 34.2*
CN(C)CCCN(C(=O)c1ccc2c(c1)CCCC2)c1nc2ccc(F)cc2s1 | 8.28µM* | -4.0 | ? | 15.8µM* | ? | -3.1
CCOC(=O)c1c(NC(=O)Cn2cnc([N+](=O)[O-])n2)sc2c1CCCC2 | -4.4% | -8.2 | -20.0% | 0.5% | ? | -0.7
COc1cc(OC)c(-c2nc3c[n+](CC(=O)c4ccccc4)ccc3n2C)cc1OC | 1.85µM* | 14.8 | ? | -2.5% | 13.3% | -2.1
CCOc1ccccc1CN1CCNC(=O)C1CC(=O)NCCc1ccccn1 (stereo not drawn) | -1.1% | 10.0 | ? | ? | 12.9%[46.1 µM] | 14.4
CCOC(=O)N1CCN(S(=O)(=O)c2cccc3nsnc23)CC1 | 5.4% | 1.1 | ? | 11.8% | ? | -2.5
CCOC(=O)c1sc(N2C(=O)C(O)=C(C(=O)c3ccco3)C2c2ccc(C)o2)nc1C (stereo not drawn) | -5.6% | 4.2 | ? | 4.2%[46.1 µM] | -4.2%[46.1 µM] | 6.8
CC(C)CCOc1ncnc2c1sc1nc3c(cc12)CSC(C)(C)C3 | 11.7µM* | -7.1 | ? | ? | 36.0% | 15.4*
Cc1nc(N2CCN(Cc3ccc4c(c3)OCO4)CC2)c2oc3ccccc3c2n1 | . | . | . | -27.6% | ? | .
COc1ccc(NC(=S)N2CCN(S(=O)(=O)c3ccccc3)CC2)cc1 | 8.6% | -7.7 | 10.4µM* | -9.1%[46.1 µM] | ? | 7.7
Cc1ccc2c(c1)C1CN(C)CCC1N2C(=O)Nc1cccc(C(F)(F)F)c1 (stereo not drawn) | 9.28µM* | -5.7 | . | -24.1% | ? | -1.1
COc1cccc(NC(=O)C/C(C)=N/NC(=O)c2ccccc2Cl)c1 | 3.3% | 55.2* | 10.5% | . | . | 25.1*
SMILES | Pf growth 48h | Shiga toxin inh | Pf growth 96h | Lassa entry inh | Marburg entry inh | CHX counter
COc1ccc(N2CC(NC(=O)c3ccc4c(c3)OCO4)CC2=O)cc1OC (stereo not drawn) | . | . | . | -11.2%[46.1 µM] | . | .
Cc1ccc(CNC(=O)c2cc3c(s2)-c2c(C)cccc2OC3)cc1 | . | . | . | . | 5.4%[46.1 µM] | .
CCOc1ccc(C2C(C(=O)Nc3cc(C)on3)c3ccccc3C(=O)N2CCN2CCOCC2)cc1 (stereo not drawn) | -15.9% | -2.1 | ? | . | -16.1%[46.1 µM] | 5.5
O=C(COc1cccc(C(F)(F)F)c1)Nc1ccc(S(=O)(=O)N2CCCC2)cc1 | ? | -4.3 | 20.0% | -10.5% | -16.9% | 0.7
COc1ccc(N2CCN(c3nc4c(c(=O)n(C)c(=O)n4C)n3Cc3ccccc3)CC2)cc1 | ? | 19.7 | . | 8.91µM* | 10µM* | -2.0
COc1ccc(NC(=O)CSc2ccccn2)cc1 | 130.5% | 61.6* | ? | 4.8% | 12.3% | 49.3*
CCCOc1ccc(C2c3c(oc4ccccc4c3=O)C(=O)N2CCN(CC)CC)cc1OC (stereo not drawn) | 1.47µM* | 38.2 | ? | 15.5% | ? | 7.2
Cc1ccccc1CSCC(=O)Nc1ccccc1-c1ccccc1 | ? | -4.5 | 28.7% | 3.9% | ? | -0.7
O=C(CN1C(=O)NC2(CCCCCC2)C1=O)c1ccc(OC(F)F)cc1OC(F)F | ? | . | ? | -23.8%[46.1 µM] | ? | .
CN(C)c1oc(-c2ccco2)nc1S(=O)(=O)c1ccc(Br)cc1 | ? | . | ? | -4.6% | -18.4% | .
O=[N+]([O-])c1ccccc1S(=O)(=O)n1cnc2ccccc21 | 10.5% | -14.1 | 0.0% | -6.2% | 5.0%[46.1 µM] | -1.5
Oc1ccc(CN2CCN(c3ccccc3)CC2)c2cccnc12 | 7.38µM* | 1.0 | -16.9% | ? | ? | -2.1
O=C(Nc1ccc(Cl)cc1)N1CCC(CO)(Cc2ccccc2)CC1 | -9.1% | 4.8 | 2.62µM* | -26.1%[46.1 µM] | ? | -2.5
Cn1c(=O)[nH]c(=O)c2c1nc(SCC(=O)Nc1ccccc1)n2Cc1ccccc1 | 11.7µM* | -4.3 | 9.28µM* | . | . | 7.5
COc1ccc(OCCSc2nnc(-c3cccnc3)n2N)cc1 | 1.0% | -1.1 | 9.6% | 3.5% | 9.8% | -3.4
O=C(NCc1ccc2c(c1)OCO2)c1cccnc1Cl | 11.4% | 12.1 | 3.4% | . | . | 9.2
Cc1sc2nc(CN3CCOCC3)[nH]c(=O)c2c1-c1ccccc1 | 9.7% | -8.9 | 7.7% | -3.2% | ? | -4.1
COc1ccc(OC)c(C(c2nnnn2Cc2ccccc2)N2CCN(C3CCCCC3)CC2)c1 (stereo not drawn) | 10.4µM* | -12.0 | -16.2% | -17.0% | ? | -1.1
COC(=O)c1c(/N=C/N(C)C)sc2c1CCN(c1ncc(C(F)(F)F)cc1Cl)C2 | ? | 4.8 | -28.2% | -16.7% | -4.6% | 27.8*
O=C(Nc1ccc(-c2nc3ccccc3s2)c(O)c1)C1=COCCO1 | 87.2% | 73.1* | 179.9% | ? | ? | 131.3*
Cc1nc2cc(NCc3ccccc3O)ccc2n1Cc1ccccc1 | ? | 91.9* | ? | ? | -4.8%[14.2 µM] | 69.1*
COc1cccc(NC(=O)CSc2ccccn2)c1 | 122.6% | 69.5* | 112.7% | 29.5% | -2.9% | 61.5*
Oc1ccc(Cc2ccc(Cl)cc2)c(O)c1 | ? | 19.5 | -15.0% | -3.1%[46.1 µM] | -3.0%[46.1 µM] | -2.5
C/C(=C\c1ccc(N(C)C)cc1)[N+](=O)[O-] | ? | -11.7 | ? | ? | 5.17µM* | 2.7

Screens: PubChem, National Center for Advancing Translational Sciences (NCATS)
